Measured values from PubChem BioAssay (Tox21).
Inconclusive results are not listed. Where a call stands in place of a potency, no number is given. The source made the active and inactive calls. Calls follow the shape of the dose curve; as a rule, active = well fitted cell-killing curve with a large enough effect in the repeat runs; inconclusive = weak or mixed curves, or effect the other way; inactive = flat fitted curve, though single readings scatter.

Key:
[1] = cAMP Responsive Elements (CRE) small molecule antagonists, cell-based qHTS assay: qHTS cell viability counter screen (AID 2060913); details: CRE-bla HEK293T viability, CellTiter-Glo luminescence, 5 h; series mostly up to 92.4 µM; also: nearly all actives have a fitted effect of over 40% in size
How it was run: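 Cytotoxicity read in the same wells as the CRE-bla HEK293T antagonist assay: after 3 h compound with 0.25 uM NKH477 final and 2 h beta-lactamase substrate, CellTiter-Glo luminescence measured.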

[2] = cAMP Responsive Elements (CRE) small molecule agonists, cell-based qHTS assay: qHTS cell viability counter screen (AID 2060914); details: CRE-bla HEK293T viability, CellTiter-Glo luminescence, 5 h; series mostly up to 92.4 µM;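 also: viability read after 3 h of compound exposure; nearly all actives have a fitted effect of over 50% in size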
How it was run: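 Cells are seeded and incubated 18 h, treated with compounds in DMSO for 3 h, read for the bla reporter, then given CellTiter-Glo; luminescence is measured after 30 min at room temperature.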

Structure (SMILES) | Potency [1] | Potency [2]
CC(C)C(Br)C(=O)NC(N)=O (centres undefined) | inactive | inactive
Cc1cccc(C)c1N | inactive | inactive
CC(C)C1(C)N=C(c2nc3ccccc3cc2C(=O)O)NC1=O (centres undefined) | inactive | inactive
CNC(=S)S | inactive | inactive
O=C(O)COc1ccccc1 | inactive | inactive
Cc1cc(O)ccc1Cl | inactive | inactive
CCOC(=O)C1(c2ccccc2)CCN(CCc2ccc(N)cc2)CC1 | inactive | inactive
O=Cc1cccc(Oc2ccccc2)c1 | inactive | inactive
Nc1ccc2ccccc2c1 | inactive | inactive
CCCCCCCCc1ccc(O)cc1 | inactive | inactive
O=NN1CCN(N=O)CC1 | inactive | inactive
O=C1CCCO1 | inactive | inactive
COc1ccc(CO)cc1 | inactive | inactive
OCC1CO1 (centres undefined) | inactive | inactive
CCCCn1cc[n+](C)c1 (tested in a mixture with another compound) | inactive | inactive
CC[n+]1ccccc1 | inactive | inactive
Cc1nnc2n1-c1sc(CCC(=O)N3CCOCC3)cc1C(c1ccccc1Cl)=NC2 | inactive | inactive
Nc1cccnc1 | inactive | inactive
COC(=O)c1ccccc1N | inactive | inactive
C[C@]12CC[C@H]3[C@@H](CCC4=CC(=O)CC[C@@]43C)[C@@H]1CC[C@@H]2C(=O)O | inactive | inactive
CSc1nc(NC(C)C)nc(NC(C)C)n1 | inactive | inactive
ClC1=C(Cl)[C@]2(Cl)[C@H]3[C@H]([C@@H]4C=C[C@H]3C4)[C@@]1(Cl)C2(Cl)Cl | inactive | inactive
